Records with an inconclusive call do not appear. Active and inactive are the calls of the source. Calls come from the whole dose curve; as a rule, active = well fitted cell-killing curve with a large enough effect in the repeat runs; inconclusive = weak or mixed curves; inactive = no such curve, though single readings can be large or run the other way.
test: qHTS assay to identify small molecule agonists of the peroxisome proliferator-activated receptor delta (PPARd) signaling pathway - cell viability counter screen (AID 743211); conditions: PPARd-bla HEK293H viability, CellTiter-Glo luminescence, 17 h; series mostly up to 62.6 µM; activity change, negative = cytotoxicity: at the top concentration; note: nearly all actives have a fitted effect of over 55% in size
Excerpt: U.S. Tox21 Program National Center for Advancing Translational Sciences [NCATS] NIH Chemical Genomics Center [NCGC] U.S. Environmental Protection Agency [EPA] National Institutes of Environmental Health Sciences [NIEHS] National Toxicology Program [NTP] U.S. Food and Drug Administration [FDA] Tox21 Assay Overview: The peroxisome proliferator-activated receptors (PPARs) are lipid-activated transcription factors of the nuclear receptor superfamily with three distinct subtypes namely PPAR alpha, PPAR delta (PPARd) and PPAR gamma. All these subtypes heterodimerizes with Retinoid X receptor (RXR) and have different physiological functions. […] To identify the compounds that activate PPAR-delta signaling, GeneBLAzer PPAR delta UAS-bla HEK293H cell line (Invitrogen, Carlsbad, CA, USA) containing a beta-lactamase reporter gene under the control of an Upstream Activator Sequence (UAS) was used to screen the Tox21 compound library. The cytotoxicity of the Tox21 compound library against the PPARd-bla cell line was tested in parallel by measuring the cell viability using CellTiter-Glo assay (Promega, Madison, WI) in the same wells.
Tox21 Assay Protocol Summary: PPARd-bla cells were dispensed at 3000 cells/6uL/well in 1536-well black wall/clear bottom plates using a Multidrop Combi (Thermo Fisher Scientific, Waltham, MA) dispenser. After the assay plates were incubated at 37 C and 5% CO2 for 5 h, 23 nL of compounds dissolved in DMSO, positive controls or DMSO only was transferred to the assay plate by a Pintool station (Kalypsys, San Diego, CA). The assay plates were incubated at 37C for 17 h. After 1 uL of LiveBLAzerTM B/G FRET substrate was added using a Bioraptr Flying Reagent Dispenser (FRD) workstation (Beckman Coulter, Indianapolis, IN, USA), the plates were incubated at room temperature for 2 h, and fluorescence intensity was measured by an Envision plate reader (PerkinElmer, Shelton, CT). For cell viability readout that measures cytotoxicity, 3 ul/well of CellTiter-Glo reagent was added into the assay plates using a Bioraptr FRD. After 30 min incubation at room temperature, the luminescence intensity in the plates was measured using a ViewLux plate reader (PerkinElmer).
% is set by controls: 0 for no effect and ±100 for the full control effect; potency is the fitted concentration of half-maximal effect.

Row | Compound | activity change, negative = cytotoxicity | Potency
1 | COc1ccnc2c1CCCCC2S(=O)c1nc2ccccc2[nH]1 (stereo not given) | -1.83% (inactive) | 
2 | Oc1ccc(Oc2ccccc2)cc1 | -10.1% (inactive) | 
3 | OCC(O)c1ccccc1 (stereo not given) | -1.39% (inactive) | 
4 | CS(C)=O | 9.21% (inactive) | 
5 | O=P(c1ccccc1)(c1ccccc1)c1ccccc1 | 0.417% (inactive) | 
6 | CNc1ccccc1 | 4.03% (inactive) | 
7 | CC(C)Oc1ccccc1O | 1.6% (inactive) | 
8 | CCc1c(C)[nH]c2c1C(=O)C(CN1CCOCC1)CC2 (stereo not given) | 0.234% (inactive) | 
9 | COc1cccc([C@H](O)C2CCN(CCc3ccc(F)cc3)CC2)c1OC | -9.94% (inactive) | 
10 | CC(C)C/C=C(\C=O)c1ccccc1 | 2.91% (inactive) | 
11 | CC(=O)Oc1cccc2c1C(=O)c1c(OC(C)=O)cc(C(=O)O)cc1C2=O | -8.06% (inactive) | 
12 | [O-][n+]1ccc(Cl)cc1 | 1.61% [at 81.1 µM] (inactive) | 
13 | CC(O)C(C)O (stereo not given) | 3.49% [at 81.1 µM] (inactive) | 
14 | C(/C=C/C=C/Nc1ccccc1)=Nc1ccccc1 | 4.77% (inactive) | 
15 | C=C[Si](OCC)(OCC)OCC | 9.3% (inactive) | 
16 | CCCCCCCCOCCCN |  | 49 µM (active)
17 | Cc1cc(SC2=C(O)C[C@@](CCc3ccc(N)cc3)(C(C)C)OC2=O)c(C(C)(C)C)cc1CO | 2.2% (inactive) | 
18 | O=C(OC1C[C@H]2CC[C@@H](C1)[N+]21CCCC1)C(O)(c1ccccc1)c1ccccc1 (stereo not given in full) | -0.109% (inactive) | 
19 | C=CC(C)CCC=C(C)C (stereo not given) | -22.7% (inactive) | 
20 | CCCOC(C)=O | -1.66% (inactive) | 

Row | Compound | activity change, negative = cytotoxicity | Potency
21 | CC(=O)c1ccc(Cl)c(Cl)c1Cl | -1.44% (inactive) | 
22 | CCc1ccc2c(c1)C(=O)c1ccccc1C2=O | 2.32% (inactive) | 
23 | CC(C)CC(C)(C)C | 2.19% [at 81.1 µM] (inactive) | 
24 | CCCCCCCCNC | 1.54% (inactive) | 
25 | O=C(C1CCCCC1)N1CC(=O)N2CCCc3ccccc3C2C1 (stereo not given) | 4.61% (inactive) | 
26 | C=CC(C)(O)CC/C=C(/C)CCC=C(C)C (stereo not given) | -10.2% (inactive) | 
27 | Nc1ccc(C(=O)Oc2ccccc2)c(O)c1 | 6.76% (inactive) | 
28 | FC1(F)C(F)(F)C(F)(F)C2(F)C(F)(C1(F)F)C(F)(F)C(F)(F)C1(F)C(F)(F)C(F)(F)C(F)(F)C(F)(F)C12F (stereo not given) | 10.5% (inactive) | 
29 | CC(C)(C(=O)O)c1ccc(C(O)CCCN2CCC(C(O)(c3ccccc3)c3ccccc3)CC2)cc1 (stereo not given) | -2.73% (inactive) | 
30 | CCOc1ccccc1O | 10.2% (inactive) | 
31 | FC(F)(Cl)C(F)(Cl)Cl | 5.8% (inactive) | 
32 | Cc1ccc(Cl)c(OCC(O)CNC(C)(C)C)c1 (stereo not given) | -16.6% (inactive) | 
33 | Cc1ccc(S(=O)(=O)NC(=O)NC2CCCC2)cc1 | 3.63% (inactive) | 
34 | Cc1cc(N)n(-c2ccccc2)n1 | -3.11% (inactive) | 
35 | O=C(O)c1cc(C(=O)O)cc([N+](=O)[O-])c1 | -5.36% (inactive) | 
36 | C/C(=C(\CCO)SS/C(CCO)=C(\C)N(C=O)Cc1cnc(C)nc1N)N(C=O)Cc1cnc(C)nc1N | 5.06% (inactive) | 
37 | Cc1cc(C)c(C)c(O)c1 | 7.02% (inactive) | 
38 | CC(CCl)OC(C)CCl (stereo not given) | 2.66% (inactive) | 
39 | CCC(C)CCCC(C)(C)O (stereo not given) | -5.89% (inactive) | 
40 | Nc1cccc2c(=O)[nH][nH]c(=O)c12 | 0.726% [at 81.1 µM] (inactive) | 
